Common to all, as to test: BK channel mutant inhibitors and activators – cell-based, U2OS BacMam, thallium flux, beta subunits, selectivity assay, profiling panel (AID 1259406);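 note: initial slope of Thallos dye fluorescence rise after thallium is added; log ratio against the mean of 0.3% DMSO vehicle wells on the same plate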
Assay [1] relates to F380Y. Particulars: U2OS BacMam BK variants, at 30 µM.
Assay [2] has as its system F380Y/beta1. Particulars: U2OS BacMam BK variants, at 30 µM.
Assay [3] has as its system F380Y/beta2Delta. Particulars: U2OS BacMam BK variants, at 30 µM.
The test system of assay [4] is F380Y/beta4. Particulars: U2OS BacMam BK variants, at 30 µM.
For assay [5], the target named is Calcium-activated potassium channel subunit alpha-1 (Homo sapiens) + Leucine-rich repeat-containing protein 26 (Homo sapiens) (UniProt Q12791+Q2I0M4). Particulars: U2OS BacMam BK variants, F380Y/Slo1WT/gamma1, at 30 µM.
The subject of assay [6] is R275C. Particulars: U2OS BacMam BK variants, at 30 µM.
Assay [7] relates to R275C/beta1. Particulars: U2OS BacMam BK variants, at 30 µM.
For assay [8], the system named is R275C/beta2Delta. Particulars: U2OS BacMam BK variants, at 30 µM.
Assay [9] has as its system R275C/beta4. Particulars: U2OS BacMam BK variants, at 30 µM.
Assay [10] deals with R275C/Slo1WT/beta2. Particulars: U2OS BacMam BK variants, at 30 µM.

Each structure is given as a SMILES string. Unmarked numbers belong to inactive results. The source made the active and inactive calls.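 Rule for the calls: active = thallium flux through the channel raised or lowered by more than 3 SD from vehicle-only wells, actives on both sides; inactive = the rest.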

Chain of Calcium-activated potassium channel subunit alpha-1 (Homo sapiens) + Leucine-rich repeat-containing protein 26 (Homo sapiens) (Q2I0M4 whole entry, looked up, one chain of several): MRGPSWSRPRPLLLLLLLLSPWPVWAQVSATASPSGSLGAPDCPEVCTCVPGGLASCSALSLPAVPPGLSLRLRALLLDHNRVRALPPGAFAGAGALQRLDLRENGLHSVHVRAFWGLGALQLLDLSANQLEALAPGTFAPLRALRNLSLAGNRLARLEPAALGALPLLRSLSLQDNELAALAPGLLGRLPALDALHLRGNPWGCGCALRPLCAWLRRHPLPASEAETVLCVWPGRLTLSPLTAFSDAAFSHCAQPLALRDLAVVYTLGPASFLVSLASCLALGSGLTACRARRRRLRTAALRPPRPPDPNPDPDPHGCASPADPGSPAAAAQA

As for `CN(C)C=Nc1cc(Cl)c(-n2cccc2)cc1Oc1ccc(Cl)cc1`, the log fold change Tl+ flux in assay [1] is 0.0245; in assay [2] it was 0.0128; in assay [3], -0.0305; in [4], -0.016; in assay [5], 0.0223; in [6], -0.0532. Moreover, the log fold change Tl+ flux in assay [7] was -0.0556; in assay [8], -0.0155; in assay [9], -0.0061; in assay [10], -0.0144.

`O=C(c1ncoc1-c1ccccc1)N(Cc1ccccn1)Cc1ccccn1`: the log fold change Tl+ flux is 0.0015 in [1]; 0.0293 in [2]; -0.0298 in [3]; 0.051 in assay [4]; -0.0237 in [5]; -0.0056 in assay [6]. In addition, the log fold change Tl+ flux in assay [7] was 0.0298; in [8], 0.0379; in [9], 0.0394; in assay [10] it was 0.033.

Regarding `Oc1ccccc1C=NCCN=Cc1ccccc1O`, the log fold change Tl+ flux in [1] was -0.0379; in assay [2], -0.0045; in [3] it was 0.0233; in assay [4], 0.122 (active); in [5] it was 0.00734; in assay [6], 0.0166. Also, the log fold change Tl+ flux is -0.00586 in assay [7], 0.0216 in assay [8], 0.00607 in [9] and 0.0616 in [10].

For `NNC(=O)Cc1csc2nc(-c3ccccc3)nn12`, the log fold change Tl+ flux in assay [1] was 0.0124; in assay [2], 0.00927; in [3] it was 0.017; in assay [4] it was 0.00133; in assay [5], -0.0179; in [6], 0.0143. In addition, the log fold change Tl+ flux in [7] was 0.0323; in [8] it was 0.0113; in assay [9], 0.0106; in assay [10] it was 0.0322.

As for `FC(F)(F)c1ccc(-c2csc(C3(c4ccc(Cl)cc4Cl)CC3)n2)cc1`, the log fold change Tl+ flux in assay [1] was -0.0289; in [2], 0.000911; in [3], 0.0443; in assay [4] it was -0.0216; in assay [5], 0.0176; in assay [6] it was -0.00802. Besides, the log fold change Tl+ flux is 0.0119 in [7], -0.00666 in [8], 0.0455 in [9] and -0.0337 in assay [10].

As to `ONC=Nc1nonc1-c1cccnc1`, the log fold change Tl+ flux in assay [1] was 0.00986; in [2] it was -0.0105; in assay [3] it was -0.0403; in [4], 0.000104; in assay [5], -0.0369; in [6], -0.0128. Moreover, the log fold change Tl+ flux was 0.016 in assay [7], -0.0342 in [8], -0.00156 in assay [9] and 0.00719 in [10].

As to `CSc1nc(C)nc(Sc2cccc(C(F)(F)F)c2)c1C#N`, the log fold change Tl+ flux in assay [1] is -0.0573; in assay [2] it was 0.0287; in assay [3], 0.00499; in assay [4] it was 0.0691; in assay [5], 0.0378; in assay [6] it was -0.0292. Also, the log fold change Tl+ flux in [7] is -0.00668; in assay [8] it was -0.023; in assay [9] it was 0.00747; in [10], 0.00901.

For `CN(C)C=NC(=O)c1sc(S(C)(=O)=O)c2c1CCC=C2`, the log fold change Tl+ flux in assay [1] was 0.147 (active); in [2] it was 0.036; in assay [3] it was -0.00643; in [4], 0.00437; in [5] it was -0.0666; in assay [6], 0.00156. Further, the log fold change Tl+ flux was -0.0344 in assay [7], 0.00771 in assay [8], -0.00153 in assay [9] and 0.0518 in [10].

With `Nc1ccc(Cl)cc1-c1nc2ccccc2[nH]1`, the log fold change Tl+ flux was -0.0882 in assay [1]; -0.0427 in assay [2]; -0.0974 in assay [3]; -0.0939 (active) in assay [4]; -0.0918 in assay [5]; -0.0721 in assay [6]. In addition, the log fold change Tl+ flux in [7] is -0.112 (active); in [8], -0.0678; in [9] it was -0.0366; in [10], 0.00169.

Turning to `O=C(Cn1nnc(N2CCCC2)n1)NN=Cc1ccc(Cl)cc1`, the log fold change Tl+ flux is -0.0338 in assay [1]; -0.0165 in [2]; -0.0415 in assay [3]; 0.0509 in assay [4]; -0.0411 in assay [5]; 0.0738 in assay [6]. The log fold change Tl+ flux is 0.012 in assay [7], -0.0395 in [8], 0.0185 in assay [9] and -0.00152 in assay [10].

Consider `CCOC(=O)c1c(N)n(-c2ccc(Cl)cc2)c2nc3ccccc3nc12`, for which the log fold change Tl+ flux in [1] is -0.0102; in assay [2], 0.0245; in assay [3], -0.0247; in assay [4], 0.0204; in assay [5] it was 0.0261; in [6], -0.0291. Also, the log fold change Tl+ flux is -0.0146 in assay [7], -0.0215 in assay [8], 0.011 in assay [9] and 0.0184 in assay [10].

On to `NC(=O)c1nnn(-c2ccc([N+](=O)[O-])cc2)c1-c1ccccc1`, for which the log fold change Tl+ flux in assay [1] is 0.0114; in assay [2], -0.0124; in assay [3], 0.0187; in assay [4], 0.0444; in [5], 0.0451; in assay [6], -0.0124. The log fold change Tl+ flux in [7] is -0.0135; in assay [8], 0.0277; in assay [9], 0.0182; in assay [10], -0.00577.

The values above are taken from PubChem BioAssay.
